The whole screen tested about 39,000 compounds, of which about 3,300 (8.5%) were called active. The full list was thinned out, with actives kept by preference.
Tested on: HepG2
Assay: cytotoxicity call (relative viability < 0.9)
Conditions: 10 µM

Question: With C[C@H](CO)N1C[C@H](C)[C@H](CN(C)Cc2ccc(Oc3ccccc3)cc2)Oc2c(NC(=O)Nc3ccc(C(F)(F)F)cc3)cccc2C1=O as the compound, how does the cytotoxicity call read?
Answer: inactive

Question: For Cc1noc(C)c1NC(=O)Nc1ccc2c(c1)C(=O)N([C@@H](C)CO)C[C@@H](C)[C@@H](CN(C)C(=O)Nc1ccc(F)cc1)OCCCC[C@@H](C)O2, which cytotoxicity call is on record?
Answer: inactive

Question: With COc1ccc(C(C)(C)N)cc1OC as the compound, how does the cytotoxicity call read?
Answer: inactive

Question: For CCOc1ccccc1OCCNC(C)Cc1ccc(OC)c(S(N)(=O)=O)c1.Cl (stereo not drawn), which cytotoxicity call is on record?
Answer: inactive

Question: For CC(C)CNC(=O)C(=O)NCc1ccccn1, which cytotoxicity call is on record?
Answer: inactive

Question: For COc1ccccc1S(=O)(=O)N(C)C[C@@H]1Oc2cc(C#CCC(C)C)ccc2S(=O)(=O)N([C@@H](C)CO)C[C@H]1C, which cytotoxicity call is on record?
Answer: inactive

Question: For C[C@@H]1CN([C@H](C)CO)C(=O)Cc2cc(NC(=O)Nc3cccc4ccccc34)ccc2O[C@H]1CN(C)Cc1ccc(Oc2ccccc2)cc1, which cytotoxicity call is on record?
Answer: inactive

Question: Which cytotoxicity call does the source give for O=C(C[C@@H]1CC[C@@H]2[C@H](COC[C@@H](O)CN2S(=O)(=O)c2cccc(Cl)c2)O1)NCc1ccc2c(c1)OCO2 here?
Answer: inactive

Question: With C[C@@H]1CN([C@@H](C)CO)C(=O)c2cc(NC(=O)c3ccccc3)ccc2O[C@@H](C)CCCCO[C@H]1CN(C)C(=O)Cc1ccccc1 as the compound, how does the cytotoxicity call read?
Answer: inactive

Question: With O=C(N[C@@H](c1ccc(-c2ccccc2)cc1)c1cnccn1)C1CCN(Cc2ccc(Oc3ccccc3)cc2)CC1 as the compound, how does the cytotoxicity call read?
Answer: active

Question: Which cytotoxicity call does the source give for C[C@H](CO)N1C[C@H](C)[C@H](CN(C)C(=O)C2CCOCC2)Oc2cc(-c3ccc(F)cc3)ccc2S1(=O)=O here?
Answer: inactive

Question: How did the cytotoxicity call turn out when NCc1cccc2nsnc12 was run?
Answer: inactive

Question: How did the cytotoxicity call turn out when C[C@H]1CCCCO[C@H](CN(C)C(=O)Nc2ccc(F)cc2)[C@@H](C)CN([C@@H](C)CO)C(=O)c2cc(NS(=O)(=O)c3ccc(F)cc3)ccc2O1 was run?
Answer: active

Question: With C=C1CC2C3C=C(C)C4=CC(=O)CCC4(C)C3CCC2(C)C1(OC(C)=O)C(C)=O (stereo not drawn) as the compound, how does the cytotoxicity call read?
Answer: inactive

Question: For CC(C)CC(=O)N1CCN(S(C)(=O)=O)CC1, which cytotoxicity call is on record?
Answer: inactive

Question: With C[C@@H]1CCCCO[C@@H](CN(C)S(=O)(=O)c2cccs2)[C@H](C)CN([C@H](C)CO)C(=O)c2cc(NC(=O)NC3CCCCC3)ccc2O1 as the compound, how does the cytotoxicity call read?
Answer: active

Question: How did the cytotoxicity call turn out when C[C@H]1CCCCO[C@@H](CN(C)C(=O)Nc2cccc3ccccc23)[C@@H](C)CN([C@@H](C)CO)C(=O)c2cc(NS(=O)(=O)c3ccc(F)cc3)ccc2O1 was run?
Answer: inactive

Question: For C[C@@H]1CCCCO[C@H](CN(C)Cc2ccc(Cl)c(Cl)c2)[C@@H](C)CN([C@@H](C)CO)C(=O)c2cc(NC(=O)Nc3ccc(F)cc3)ccc2O1, which cytotoxicity call is on record?
Answer: active

Question: With O=C(C[C@@H]1CC[C@H]2[C@@H](COC[C@@H](O)CN2S(=O)(=O)c2ccc(Cl)cc2)O1)N[C@@H]1CCN(Cc2ccccc2)C1 as the compound, how does the cytotoxicity call read?
Answer: inactive

Question: For C[C@@H]1CCCCO[C@H](CN(C)C(=O)Nc2ccc(C(F)(F)F)cc2)[C@@H](C)CN([C@H](C)CO)C(=O)c2cc(NS(=O)(=O)c3ccccc3)ccc2O1, which cytotoxicity call is on record?
Answer: inactive

Question: For O=C(C[C@H]1CC[C@@H]2[C@H](COC[C@H](O)CN2Cc2cccc(C(F)(F)F)c2)O1)NCCc1ccncc1, which cytotoxicity call is on record?
Answer: inactive

Question: Which cytotoxicity call does the source give for O=C(O)[C@H]1C[C@H](O)CN1Cc1ccccc1 here?
Answer: inactive

Question: Which cytotoxicity call does the source give for CN(C)CCCNC(=O)C[C@H]1CC[C@H]2[C@H](COc3ccc(NC(=O)NC4CCCC4)cc3C(=O)N2C)O1 here?
Answer: inactive

Question: Which cytotoxicity call does the source give for COc1ccc2nc3cc(Cl)ccc3c(Nc3cc(CN4CCCC4)c(O)c(CN4CCCC4)c3)c2n1.O=P(O)(O)O.O=P(O)(O)O.O=P(O)(O)O.O=P(O)(O)O here?
Answer: active

Question: COc1ccc(NC(=O)Nc2cccc3c2O[C@@H](CN(C)Cc2ccc(Oc4ccccc4)cc2)[C@H](C)CN([C@H](C)CO)C3=O)cc1 was tested. Which cytotoxicity call did it give?
Answer: inactive

Question: With O=C(C[C@@H]1CC[C@@H](NC(=O)C2CC2)[C@@H](CO)O1)NCCCN1CCOCC1 as the compound, how does the cytotoxicity call read?
Answer: inactive

Question: Which cytotoxicity call does the source give for CCC[C@@H](N[C@H]1CCS(=O)(=O)C1)C(=O)O here?
Answer: inactive

Question: For Cc1noc(C)c1NC(=O)Nc1ccc2c(c1)CC(=O)N([C@@H](C)CO)C[C@@H](C)[C@@H](CN(C)Cc1ccc(C(=O)Nc3ccccc3N)cc1)O2, which cytotoxicity call is on record?
Answer: inactive

Question: Which cytotoxicity call does the source give for CC(C)NC(=O)Nc1ccc2c(c1)C(=O)N([C@@H](C)CO)C[C@@H](C)[C@@H](CN(C)C(=O)Nc1ccc(C(F)(F)F)cc1)OCCCC[C@H](C)O2 here?
Answer: inactive

Question: How did the cytotoxicity call turn out when C[C@@H]1CCCCO[C@H](CN(C)Cc2ccc(Cl)c(Cl)c2)[C@@H](C)CN([C@@H](C)CO)C(=O)c2cc(NC(=O)Nc3ccc4c(c3)OCO4)ccc2O1 was run?
Answer: inactive

Question: How did the cytotoxicity call turn out when COc1ccc(NC(=O)Nc2ccc3c(c2)C(=O)N([C@@H](C)CO)C[C@H](C)[C@H](CN(C)S(=O)(=O)c2ccc(Cl)cc2)OCCCC[C@@H](C)O3)cc1 was run?
Answer: inactive

Question: Which cytotoxicity call does the source give for C[C@H](CO)N1C[C@H](C)[C@H](CN(C)S(=O)(=O)c2cccs2)Oc2ccc(NC(=O)Cn3cnnn3)cc2CC1=O here?
Answer: inactive

Question: For CCCN(C)C[C@@H]1OCCCC[C@@H](C)Oc2ccc(NC(=O)Nc3ccc(C(F)(F)F)cc3)cc2C(=O)N([C@H](C)CO)C[C@@H]1C, which cytotoxicity call is on record?
Answer: active

Question: C[C@@H]1CCCCO[C@@H](CN(C)S(C)(=O)=O)[C@H](C)CN([C@H](C)CO)C(=O)c2cc(NS(=O)(=O)c3cn(C)cn3)ccc2O1 was tested. Which cytotoxicity call did it give?
Answer: inactive

Question: Which cytotoxicity call does the source give for Clc1ccc(C(c2ccc(Cl)cc2)[n+]2ccn(C[C@@H](OCc3ccc(Cl)cc3Cl)c3ccc(Cl)cc3Cl)c2)cc1 here?
Answer: active

Question: How did the cytotoxicity call turn out when COc1ccc(NC(=O)Nc2ccc3c(c2)C(=O)N([C@@H](C)CO)C[C@H](C)[C@@H](CN(C)C(=O)CCC(F)(F)F)OCCCC[C@@H](C)O3)cc1 was run?
Answer: inactive

Question: Which cytotoxicity call does the source give for C[C@H](CO)N1C[C@H](C)[C@H](CN(C)S(=O)(=O)c2ccc(Cl)cc2)Oc2ccc(NC(=O)Nc3ccc(C(F)(F)F)cc3)cc2CC1=O here?
Answer: active

Question: How did the cytotoxicity call turn out when COc1ccc(CN(C)C[C@H]2OCCCC[C@@H](C)Oc3ccc(NS(=O)(=O)c4ccc(F)cc4)cc3C(=O)N([C@H](C)CO)C[C@@H]2C)cc1 was run?
Answer: inactive

Question: For COc1ccc(NC(=O)Nc2ccc3c(c2)C(=O)N([C@@H](C)CO)C[C@H](C)[C@H](CN(C)S(=O)(=O)c2cccs2)OCCCC[C@@H](C)O3)cc1, which cytotoxicity call is on record?
Answer: inactive

Question: For O=C(O)c1ccccc1Nc1cccc(C(F)(F)F)c1, which cytotoxicity call is on record?
Answer: inactive

Question: For C=CC1=C(C)c2cc3[nH]c(cc4nc(cc5[nH]c(cc1n2)c(C)c5CCC(=O)O)C(CCC(=O)O)=C4C)c(C)c3C=C, which cytotoxicity call is on record?
Answer: active

Question: COCCNC(=O)C[C@H]1C[C@@H]2c3cc(NS(C)(=O)=O)ccc3O[C@@H]2[C@H](CO)O1 was tested. Which cytotoxicity call did it give?
Answer: inactive

Question: With CCN(CCCc1ccccc1)CCCc1ccccc1.O=C(O)CC(O)(CC(=O)O)C(=O)O as the compound, how does the cytotoxicity call read?
Answer: inactive

Question: CN(C)CCN1C(=O)CO[C@H]2CN(C(=O)NCc3cccnc3)C[C@@H]21 was tested. Which cytotoxicity call did it give?
Answer: inactive

Question: Which cytotoxicity call does the source give for C[C@@H]1CN([C@H](C)CO)C(=O)c2cc(NC(=O)Nc3ccccc3)ccc2O[C@@H](C)CCCCO[C@@H]1CN(C)C(=O)C1CCCCC1 here?
Answer: inactive

Question: Which cytotoxicity call does the source give for Cc1cc(C)cc(C(=O)N(C)[C@H](Cc2ccc(-c3ccccc3)cc2)C(=O)N[C@@H](Cc2c[nH]c3ccccc23)C(=O)O)c1 here?
Answer: inactive

Question: Which cytotoxicity call does the source give for COCC#Cc1cnc2c(c1)C(=O)N([C@H](C)CO)C[C@@H](C)[C@@H](CN(C)C(=O)CCN1CCCCC1)O2 here?
Answer: inactive

Question: How did the cytotoxicity call turn out when O=C(Cc1n[nH]c(=O)[nH]1)NCc1n[nH]c2c1CCCCC2 was run?
Answer: inactive

Question: C[C@H]1CN([C@@H](C)CO)C(=O)c2cccc(NC(=O)Nc3ccc(C(F)(F)F)cc3)c2O[C@@H]1CN(C)Cc1ccc(Oc2ccccc2)cc1 was tested. Which cytotoxicity call did it give?
Answer: inactive

Question: With COc1ccc(S(=O)(=O)N(C)C[C@H]2Oc3ccc(NS(=O)(=O)c4c(C)noc4C)cc3C(=O)N([C@H](C)CO)C[C@@H]2C)cc1 as the compound, how does the cytotoxicity call read?
Answer: inactive

Question: For COc1ccc(NC(=O)N2C[C@@H](O)COC[C@H]3O[C@H](CC(=O)NC4Cc5ccccc5C4)CC[C@@H]32)cc1, which cytotoxicity call is on record?
Answer: inactive

Question: How did the cytotoxicity call turn out when CON=C1CC2(CC3CC(CC=C(C)CC(C)C=CC=C4COC5C(O)C(C)=CC(C(=O)O3)C45O)O2)OC(C(C)=CC(C)C)C1C (stereo not drawn) was run?
Answer: active

Question: Cc1cccc(C)c1NC(=O)C1CCCCN1C.Cl (stereo not drawn) was tested. Which cytotoxicity call did it give?
Answer: inactive

Question: Which cytotoxicity call does the source give for O=C(N[C@H](c1ccc(F)cc1)c1ccc2ccccc2n1)C1CCN(Cc2cccc(C(F)(F)F)c2)CC1 here?
Answer: active

Question: With C[C@@H]1CCCCO[C@@H](CN(C)C(=O)c2ccncc2)[C@@H](C)CN([C@H](C)CO)C(=O)c2cc(NC(=O)C3CCCCC3)ccc2O1 as the compound, how does the cytotoxicity call read?
Answer: inactive

Question: Which cytotoxicity call does the source give for COc1ccc(C[C@H](N)C(=O)N[C@H]2[C@@H](O)[C@@H](n3cnc4c(N(C)C)ncnc43)O[C@@H]2CO)cc1 here?
Answer: active

Question: With C[C@H](CO)N1C[C@H](C)[C@H](CN(C)Cc2ccccc2)Oc2ccc(NC(=O)Cn3cnnn3)cc2C1=O as the compound, how does the cytotoxicity call read?
Answer: inactive

Question: Cc1ccc(S(=O)(=O)Nc2ccc3c(c2)C(=O)N([C@H](C)CO)C[C@@H](C)[C@H](CN(C)C(=O)Nc2ccc4c(c2)OCO4)OCCCC[C@@H](C)O3)cc1 was tested. Which cytotoxicity call did it give?
Answer: inactive
